Measured values as given in ChEMBL document CHEMBL3988442, “University of Dundee, Small-Polar-MMV Screening Library” (2021).
For some of these results: Entries with a potency or affinity are not part of this list.

Experiments:
Set-up in all cases: scale not given: direction of the effect not stated beside the values
[1] = target: Protein translocase subunit SecA (Escherichia coli (strain K12)) (UniProt P10408); assay: Assay to Identify E. coli SecA ATPase Inhibitors; assay type: functional; details: 30 µM
[2] = target: T1, Ubiquitin-activating enzyme e1, putative (Leishmania donovani (strain BPK282A1)) (UniProt E9BSI1); assay: Leishmania donovani Ubiquitin Activating Enzyme (LdE1); assay type: functional; details: 30 µM
T1 sequence (whole entry): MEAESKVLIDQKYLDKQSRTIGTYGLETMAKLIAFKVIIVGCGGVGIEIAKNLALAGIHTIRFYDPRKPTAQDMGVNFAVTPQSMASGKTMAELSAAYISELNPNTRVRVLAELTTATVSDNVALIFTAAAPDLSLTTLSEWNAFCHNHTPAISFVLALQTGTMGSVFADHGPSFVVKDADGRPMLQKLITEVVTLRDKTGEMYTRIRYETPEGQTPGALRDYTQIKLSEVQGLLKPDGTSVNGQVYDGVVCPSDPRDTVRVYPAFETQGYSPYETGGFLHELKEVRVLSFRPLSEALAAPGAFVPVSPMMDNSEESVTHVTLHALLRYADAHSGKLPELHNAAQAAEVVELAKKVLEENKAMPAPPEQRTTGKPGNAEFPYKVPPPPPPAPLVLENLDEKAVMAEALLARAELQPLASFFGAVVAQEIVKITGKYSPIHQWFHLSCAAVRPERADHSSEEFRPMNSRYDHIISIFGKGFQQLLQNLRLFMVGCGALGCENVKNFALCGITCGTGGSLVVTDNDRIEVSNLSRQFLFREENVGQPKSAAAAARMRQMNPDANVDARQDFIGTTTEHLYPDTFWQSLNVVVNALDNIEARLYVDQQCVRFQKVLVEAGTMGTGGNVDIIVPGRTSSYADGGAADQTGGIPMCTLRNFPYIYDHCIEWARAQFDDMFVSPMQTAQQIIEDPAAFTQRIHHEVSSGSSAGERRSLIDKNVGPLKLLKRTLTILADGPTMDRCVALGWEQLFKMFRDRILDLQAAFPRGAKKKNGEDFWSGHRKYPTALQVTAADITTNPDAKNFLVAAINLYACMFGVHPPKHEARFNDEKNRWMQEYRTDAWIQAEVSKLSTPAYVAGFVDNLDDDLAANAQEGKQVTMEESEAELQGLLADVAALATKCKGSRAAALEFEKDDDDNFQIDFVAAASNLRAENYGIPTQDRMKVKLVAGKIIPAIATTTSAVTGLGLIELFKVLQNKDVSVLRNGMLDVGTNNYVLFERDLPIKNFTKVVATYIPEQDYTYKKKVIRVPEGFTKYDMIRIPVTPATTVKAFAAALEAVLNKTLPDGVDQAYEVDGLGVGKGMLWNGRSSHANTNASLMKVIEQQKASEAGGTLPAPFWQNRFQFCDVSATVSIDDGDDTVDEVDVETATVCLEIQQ

[3] = target: AMP-activated protein kinase, AMPK (Homo sapiens) (UniProt P54646+O43741+P54619+Q9UGJ0+Q9Y478+Q13131+Q9UGI9); assay: AMP-dependent Kinase enzyme assay. An in vitro enzyme assay that detects ADP turnover that is directly proportional to AMPK activity. This uses naive AMPK that is activated during the assay with MK-8722; assay type: functional; details: 30 µM
[4] = target: Sialic acid-binding Ig-like lectin 9 (Homo sapiens) (UniProt Q9Y336); assay: Hs-Siglec9 ALPHAscreen SOP 20170721; details: 10 µM
Trypanosoma cruzi = assay: Trypanosoma cruzi phosphomannomutase and mannose-1-phosphate guanylyltransferase assay; assay type: functional; details: 10 µM
[5] = target: T2, Arginase-2, mitochondrial (Homo sapiens) (UniProt P78540); assay: in vitro enzyme assay to detect the production of urea directly proportional to the activity of Arginase II; assay type: functional; details: 33.3 µM; note: in the data most compounds retested in dose-response had high values
T2 sequence (whole entry): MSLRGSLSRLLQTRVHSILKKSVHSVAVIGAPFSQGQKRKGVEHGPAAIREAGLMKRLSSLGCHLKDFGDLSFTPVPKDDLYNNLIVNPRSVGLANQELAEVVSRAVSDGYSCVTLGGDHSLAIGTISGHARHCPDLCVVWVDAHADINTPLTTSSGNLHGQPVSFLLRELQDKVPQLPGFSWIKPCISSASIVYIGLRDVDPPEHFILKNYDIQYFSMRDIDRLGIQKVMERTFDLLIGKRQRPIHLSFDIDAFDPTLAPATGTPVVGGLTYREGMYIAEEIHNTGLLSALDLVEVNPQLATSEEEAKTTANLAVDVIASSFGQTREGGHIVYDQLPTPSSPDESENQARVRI

[6] = target: T3, Proteasome subunit beta (Trypanosoma cruzi) (UniProt O96673); assay: Trypanosoma cruzi proteasome chymotrypsin-like activity (TcProtChymo) assay.; note: in the data most compounds retested in dose-response had high values; assay type: functional; details: 9.37 µM
T3 sequence (whole entry): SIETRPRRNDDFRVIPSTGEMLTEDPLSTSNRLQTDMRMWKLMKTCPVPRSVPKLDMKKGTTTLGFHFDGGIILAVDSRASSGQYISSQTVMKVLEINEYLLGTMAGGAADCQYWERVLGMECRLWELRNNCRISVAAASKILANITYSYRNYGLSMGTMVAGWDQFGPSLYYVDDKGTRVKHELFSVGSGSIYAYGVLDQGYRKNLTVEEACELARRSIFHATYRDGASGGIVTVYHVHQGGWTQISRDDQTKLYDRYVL

Homo sapiens = species: Homo sapiens; assay: To identify inhibition of the IFN signalling (Jak-Stat) pathway via expression of an eGFP reporter gene under the control of an IFN-stimulated response element (ISRE) containing MxA promoter.; assay type: functional; details: 30 µM
[7] = target: T4, Tyrosyl-tRNA synthetase, putative (Trypanosoma cruzi (strain CL Brener)) (UniProt Q4DSP6); assay: Trypanosoma cruzi tyrosyl tRNA synthetase (TcYRS) _High Tyrosine SOP; assay type: functional; details: 30 µM; note: in the data most compounds retested in dose-response had high values
T4 sequence (whole entry): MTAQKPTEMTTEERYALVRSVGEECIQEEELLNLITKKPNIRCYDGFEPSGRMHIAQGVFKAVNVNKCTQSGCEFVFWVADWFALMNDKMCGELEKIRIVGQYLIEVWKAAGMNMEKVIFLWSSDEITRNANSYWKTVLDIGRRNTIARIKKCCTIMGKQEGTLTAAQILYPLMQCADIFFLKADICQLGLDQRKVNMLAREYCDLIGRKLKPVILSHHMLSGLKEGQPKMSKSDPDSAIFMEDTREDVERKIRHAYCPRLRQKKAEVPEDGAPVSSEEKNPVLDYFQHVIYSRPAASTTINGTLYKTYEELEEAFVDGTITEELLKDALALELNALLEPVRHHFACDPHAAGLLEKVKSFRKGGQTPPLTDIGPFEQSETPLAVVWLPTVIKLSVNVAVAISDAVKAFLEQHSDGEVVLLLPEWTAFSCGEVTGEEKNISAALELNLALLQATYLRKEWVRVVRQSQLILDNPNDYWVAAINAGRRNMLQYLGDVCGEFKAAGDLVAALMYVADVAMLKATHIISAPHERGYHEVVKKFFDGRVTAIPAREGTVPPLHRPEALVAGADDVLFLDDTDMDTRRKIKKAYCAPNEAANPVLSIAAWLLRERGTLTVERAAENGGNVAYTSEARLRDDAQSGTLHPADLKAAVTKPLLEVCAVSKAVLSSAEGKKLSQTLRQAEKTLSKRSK

[8] = target: T4, Tyrosyl-tRNA synthetase, putative (Trypanosoma cruzi (strain CL Brener)); assay: Trypanosoma cruzi tyrosyl tRNA synthetase (TcYRS) SOP; assay type: functional; details: 30 µM
[9] = target: Chromo domain-containing protein 1 (Saccharomyces cerevisiae (strain ATCC 204508 / S288c) (Baker's yeast)) (UniProt P32657); assay: ScCHD-1 Enzyme Inhibition Assay; assay type: functional; details: 30 µM; note: in the data most compounds retested in dose-response had high values
Chromo domain-containing protein 1 (Saccharomyces cerevisiae (strain ATCC 204508 / S288c) (Baker's yeast)), sequence (P32657 whole entry, the tested form may be a part): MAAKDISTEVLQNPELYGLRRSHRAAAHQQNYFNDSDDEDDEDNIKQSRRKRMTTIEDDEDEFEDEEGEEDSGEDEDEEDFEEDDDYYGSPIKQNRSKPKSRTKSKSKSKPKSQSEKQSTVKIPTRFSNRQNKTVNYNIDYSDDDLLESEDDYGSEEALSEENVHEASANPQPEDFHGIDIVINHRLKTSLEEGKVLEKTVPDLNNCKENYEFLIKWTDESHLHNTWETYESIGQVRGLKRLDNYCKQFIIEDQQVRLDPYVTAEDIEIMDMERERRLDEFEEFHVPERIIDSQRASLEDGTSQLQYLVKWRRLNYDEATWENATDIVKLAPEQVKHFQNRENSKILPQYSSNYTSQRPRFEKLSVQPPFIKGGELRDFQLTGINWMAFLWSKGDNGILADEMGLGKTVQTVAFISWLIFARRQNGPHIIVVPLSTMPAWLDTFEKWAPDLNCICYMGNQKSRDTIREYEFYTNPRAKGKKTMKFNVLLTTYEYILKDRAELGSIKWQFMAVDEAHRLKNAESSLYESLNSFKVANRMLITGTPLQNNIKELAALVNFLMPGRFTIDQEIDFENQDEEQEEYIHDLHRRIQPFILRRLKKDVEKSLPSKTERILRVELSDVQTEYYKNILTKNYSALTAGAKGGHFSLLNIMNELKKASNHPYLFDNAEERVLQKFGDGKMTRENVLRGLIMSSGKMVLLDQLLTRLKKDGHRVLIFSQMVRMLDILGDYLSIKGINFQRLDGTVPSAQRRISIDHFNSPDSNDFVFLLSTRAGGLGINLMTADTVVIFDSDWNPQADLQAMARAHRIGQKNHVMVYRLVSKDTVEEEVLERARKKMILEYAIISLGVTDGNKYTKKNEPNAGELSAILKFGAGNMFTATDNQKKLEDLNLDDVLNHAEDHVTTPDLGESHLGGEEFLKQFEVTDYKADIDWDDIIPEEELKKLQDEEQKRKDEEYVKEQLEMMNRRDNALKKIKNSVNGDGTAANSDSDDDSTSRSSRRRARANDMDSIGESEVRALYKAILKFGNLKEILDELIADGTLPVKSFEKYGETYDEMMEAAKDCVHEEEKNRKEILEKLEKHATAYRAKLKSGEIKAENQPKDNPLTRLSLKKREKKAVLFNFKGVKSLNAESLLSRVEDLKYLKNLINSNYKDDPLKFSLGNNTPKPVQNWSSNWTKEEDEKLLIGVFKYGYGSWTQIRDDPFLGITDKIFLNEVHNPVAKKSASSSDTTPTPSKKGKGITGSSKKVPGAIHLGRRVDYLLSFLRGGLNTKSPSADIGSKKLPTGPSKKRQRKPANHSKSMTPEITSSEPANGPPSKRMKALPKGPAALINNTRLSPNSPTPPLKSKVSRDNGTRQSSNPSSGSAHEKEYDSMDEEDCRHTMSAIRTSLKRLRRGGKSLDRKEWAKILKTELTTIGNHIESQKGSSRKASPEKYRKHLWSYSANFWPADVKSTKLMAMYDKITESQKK

Sialic acid-binding Ig-like lectin 9 (Homo sapiens), sequence (Q9Y336 whole entry): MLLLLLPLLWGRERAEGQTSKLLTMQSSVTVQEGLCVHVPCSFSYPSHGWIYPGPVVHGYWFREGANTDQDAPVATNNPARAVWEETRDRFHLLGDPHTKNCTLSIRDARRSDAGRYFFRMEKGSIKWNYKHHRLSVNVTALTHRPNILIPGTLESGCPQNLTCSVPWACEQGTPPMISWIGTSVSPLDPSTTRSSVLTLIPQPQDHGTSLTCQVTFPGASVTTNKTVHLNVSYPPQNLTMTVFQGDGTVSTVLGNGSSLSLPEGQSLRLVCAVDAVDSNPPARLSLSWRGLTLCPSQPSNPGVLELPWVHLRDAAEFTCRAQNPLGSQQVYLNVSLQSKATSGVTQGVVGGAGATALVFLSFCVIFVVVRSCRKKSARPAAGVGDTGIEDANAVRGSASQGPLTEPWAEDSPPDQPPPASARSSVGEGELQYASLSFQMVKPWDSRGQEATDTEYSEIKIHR
Protein translocase subunit SecA (Escherichia coli (strain K12)), sequence (P10408 whole entry): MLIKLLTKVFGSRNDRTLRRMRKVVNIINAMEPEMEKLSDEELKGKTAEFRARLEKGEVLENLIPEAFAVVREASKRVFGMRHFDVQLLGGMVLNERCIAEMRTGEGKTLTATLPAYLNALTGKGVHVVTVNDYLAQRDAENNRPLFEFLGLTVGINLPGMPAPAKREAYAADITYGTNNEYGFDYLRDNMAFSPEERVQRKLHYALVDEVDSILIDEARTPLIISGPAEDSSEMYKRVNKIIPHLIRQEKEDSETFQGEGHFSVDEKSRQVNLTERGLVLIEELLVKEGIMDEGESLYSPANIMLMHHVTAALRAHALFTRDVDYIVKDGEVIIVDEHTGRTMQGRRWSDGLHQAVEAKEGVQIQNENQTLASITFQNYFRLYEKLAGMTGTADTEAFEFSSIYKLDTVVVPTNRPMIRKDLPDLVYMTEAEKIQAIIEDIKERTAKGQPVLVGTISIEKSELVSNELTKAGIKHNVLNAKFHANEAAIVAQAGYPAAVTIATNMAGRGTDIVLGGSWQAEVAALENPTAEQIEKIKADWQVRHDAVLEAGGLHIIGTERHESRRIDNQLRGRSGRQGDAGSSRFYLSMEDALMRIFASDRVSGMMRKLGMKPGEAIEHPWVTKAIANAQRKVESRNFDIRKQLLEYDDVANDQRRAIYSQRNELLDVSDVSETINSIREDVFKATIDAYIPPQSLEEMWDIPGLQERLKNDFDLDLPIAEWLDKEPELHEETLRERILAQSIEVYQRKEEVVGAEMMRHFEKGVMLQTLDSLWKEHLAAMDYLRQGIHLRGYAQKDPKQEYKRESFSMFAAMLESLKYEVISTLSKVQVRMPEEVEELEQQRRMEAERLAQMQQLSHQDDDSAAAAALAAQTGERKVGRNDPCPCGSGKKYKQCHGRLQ

O=C(NCCCn1nc2ccccn2c1=O)NC1CCC(O)CC1 (stereo not given)
Percent Effect [1]: -2.16%
Percent Effect [2]: 2.74%
Percent Effect [3]: 9.76%
Percent Effect [4]: 3.96%
Percent Effect (Trypanosoma cruzi): -8.62%
Percent Effect [5]: 0.455%
Percent Effect [6]: 22.5%
Percent Effect (Homo sapiens): 9.28%
Percent Effect [7]: 0%
Percent Effect [8]: 2.5%
Percent Effect [9]: -4.68%

CS(=O)(=O)NCC1CCCN(C(=O)Nc2cccnc2N2CCCC2)C1 (stereo not given)
Percent Effect [1]: -5.11%
Percent Effect [2]: 13.2%
Percent Effect [3]: -26.3%
Percent Effect [4]: -7.09%
Percent Effect (Trypanosoma cruzi): -6.33%
Percent Effect [5]: 2.37%
Percent Effect [6]: 16.4%
Percent Effect (Homo sapiens): -14.6%
Percent Effect [7]: 2.13%
Percent Effect [8]: 5.2%
Percent Effect [9]: -7%

Cn1cc(N2CC3(CCN(Cc4cccs4)CC3)OCC2=O)cn1
Percent Effect [1]: -0.959%
Percent Effect [2]: -2.74%
Percent Effect [3]: -1.55%
Percent Effect [4]: 15.7%
Percent Effect (Trypanosoma cruzi): 2.38%
Percent Effect [5]: 3.19%
Percent Effect [6]: 3.68%
Percent Effect (Homo sapiens): 2.59%
Percent Effect [7]: -14.6%
Percent Effect [8]: 8.64%
Percent Effect [9]: -2.76%

CN(Cc1nnc(-c2ccco2)o1)CC1CCCN1c1cccnn1 (stereo not given)
Percent Effect [1]: -4.76%
Percent Effect [2]: 10.4%
Percent Effect [3]: -4.64%
Percent Effect [4]: -13.5%
Percent Effect (Trypanosoma cruzi): -0.881%
Percent Effect [5]: 2.32%
Percent Effect [6]: 21.9%
Percent Effect (Homo sapiens): 15.6%
Percent Effect [7]: 4.76%
Percent Effect [8]: 9.41%
Percent Effect [9]: -19.2%

Cc1cc(C2CCCN(CCCNS(C)(=O)=O)C2)n[nH]1 (stereo not given)
Percent Effect [1]: -3.61%
Percent Effect [2]: 2.53%
Percent Effect [3]: -4.24%
Percent Effect [4]: 13.7%
Percent Effect (Trypanosoma cruzi): -0.283%
Percent Effect [5]: -2.66%
Percent Effect [6]: -2.7%
Percent Effect (Homo sapiens): -2.96%
Percent Effect [7]: 5.42%
Percent Effect [8]: 3.8%
Percent Effect [9]: -0.769%
